# ChEMBL document CHEMBL4513216, “Probing the Open Global Health Chemical Diversity Library for Multistage-Active Starting Points for Next-Generation Antimalarials” (ACS Infect Dis, 2020)
# Out of some 69,000 compounds screened, about 8,600 (12%) showed an effect of 50% or more. Shown is part of a subset that was picked to be rich in strong results.
# Tested on: Plasmodium berghei
# Assay: Screen against P. berghei liver stage (PbLuc), transformed with Luciferase, at 10uM
# Type: functional, HepG2
# Details: tested at 10 uM
row,Compound,INHIBITION [%]
1,CNC(=O)N1CC[C@H]2N(C)CC[C@@]2(C(=O)N2CCOCC2)CC1,-18.4
2,O=C(Nc1ncnc2c1CCC2)c1cccc(F)c1,-44.2
3,O=c1cc(CN2C[C@@H]3CC[C@H]2CN(Cc2ccccc2)C3)[nH]c(=O)[nH]1,34
4,CCCc1noc(C[S+]([O-])CC(=O)NCc2ccccc2)n1 (configuration not stated),23.2
5,CCOC1COC2(CCN(S(=O)(=O)c3cccc(F)c3)CC2)C1 (configuration not stated),29.6
6,O=C(Nc1cnccn1)[C@@H]1COC[C@H]2CN(c3ncc(F)cn3)C[C@H]21,-22.7
7,Cc1cc(NC(=O)CC2(Cn3cnnn3)CCCCC2)nn1C,39.1
8,CCc1ncc(C(=O)N2CCN(Cc3ncccc3C)CC2)cn1,7.25
9,Cc1nc2n(n1)CC(NCCC(=O)Nc1cc(C)on1)CC2 (configuration not stated),-3.2
10,Cc1cnn(C2CCCN(C(=O)c3cccc(Cn4ccnc4)c3)C2)c1 (configuration not stated),42.9
11,Cc1nc(CN2CCC3(CCN(Cc4cnn(C)c4)CC3)C2=O)cs1,-22.1
12,COc1ccc(CN(C)[C@@H]2CN(S(=O)(=O)C(C)C)C[C@H]2O)cc1,2.15
13,CCC(=O)N1CCCN(Cn2nc(C)c(Br)c2C)CC1,56.1
14,Cc1cnc(N2Cc3nccn3CC(Cn3ncccc3=O)C2)nc1 (configuration not stated),38.2
15,COc1ncc(C2(O)CCN(Cc3cc(F)ccc3F)CC2)c(OC)n1,24.8
16,CCC(CO)N(C/C(C)=C/c1ccco1)Cc1ccccn1 (configuration not stated),8.64
17,CC(C)Nc1ccc2c(c1)C1(CCOCC1)C(=O)N2c1ccsc1,52.3
18,CCOC(=O)N1CCN(c2nc(NC)c3ccccc3n2)CC1,45
19,Cc1ccc(C2CCCN(S(C)(=O)=O)C2)nc1 (configuration not stated),6.75

row,Compound,INHIBITION [%]
1,CCn1cnnc1C1CCN(C(=O)c2ccccc2F)CC1,21
2,O=C(Nc1ccccc1-c1ccccc1)N1C[C@@H]2CNC[C@]2(C(=O)O)C1,55.4
3,Cc1ccc(C(CNC(=O)c2cc(CC(C)C)nn2C)N(C)C)cc1 (configuration not stated),-28.8
4,O=C(COc1ccccc1F)N1CCCCC1c1ccn2ccnc2n1 (configuration not stated),63.4
5,Cc1ccc(N2CCCN(C(=O)C3CCCO3)CC2)nn1 (configuration not stated),-72.5
6,O=C(c1ccncc1)N1CCC2(CC1)CCN(C(=O)c1cccnc1)C2,53.9
7,O=S(=O)(Cc1cccc(Cl)c1)CC(O)Cn1cccn1 (configuration not stated),57.5
8,CCN1CCC(CNS(=O)(=O)N2CCc3ccccc3C2)C1 (configuration not stated),45.4
9,Cc1cc(-c2cnc(N3CCC(O)CC3)nc2-c2cccnc2C)on1,11.1
10,Fc1ccc(CN2CCCN(Cc3cscn3)CC2)cc1,-12.5
11,Cn1nc(C2CCN(C(=O)CCN3CCOCC3)CC2)c2cccnc21,32.8
12,Cc1nnn2c1COCC(CNCc1nccs1)C2 (configuration not stated),-27.6
13,CCn1ccnc1CN1CCN(CC(=O)NC(=O)NC2CC2)CC1,-3.95
14,Cc1nc(C2CCCN(C(=O)c3scnc3C)C2)no1 (configuration not stated),18.1
15,CCc1ccc2c(C3CN(CC4CCC4)C3)ncn2c1,27.5
16,Cc1ccc(N2CCN(C(=O)CN3C[C@H]4CC[C@@H]3C4)CC2=O)cc1,32.1
17,O=C1Nc2ccccc2NC12CCN(Cc1nnc(C3CC3)o1)CC2,56.1
18,c1ccc(CN2CCC3(CC2)CN(c2ccccn2)CCO3)nc1,-6.97
19,CN(C)c1cccc(C(=O)N2CCn3c(nnc3C3CC3)C2)c1,25.4

row,Compound,INHIBITION [%]
1,Cc1nc(COCc2cnc3n2CCN(C(=O)C2CC2)C3C)cs1 (configuration not stated),33
2,Cn1c(=O)c2c(n3ncnc13)NC(=O)CC2c1cccc(F)c1 (configuration not stated),41.6
3,Cc1nn(C)cc1-c1ccnc(NCCN)n1,59.4
4,COCC(=O)N1CCC(c2nc3ccc(N4CCCC4)cn3n2)CC1,-18.2
5,CCc1ccc(NC(=O)N2C[C@@H]3C[C@H](C(=O)N4CCCC4)[C@H](C2)O3)cc1,45.4
6,CCN(CC)Cc1cc(=O)n2c(n1)CN(C(=O)c1ccnnc1)CCC2,-20.2
7,CNC(=O)[C@@H]1C[C@@H](N)CN1C1CCN(Cc2ccccn2)CC1,27.6
8,CC(=O)N1CCCC2(C1)CN(c1ncc(C)cn1)CCO2 (configuration not stated),-5.63
9,CN(Cc1nccn1CC(F)(F)F)C(=O)c1cccc(N(C)C)c1,-15.7
10,O=C(Cn1ccc2ccc(F)cc21)NCc1ccc(C(=O)O)cc1,6
11,CCOCCn1nc(C2CCNCC2)n(Cc2ccccc2)c1=O,8.51
12,N#Cc1cccc(N2CCCC3(CNCCO3)C2)n1 (configuration not stated),51.2
13,COc1cc(C2(C(=O)N3CCCC(n4cncn4)C3)CC2)ccc1C (configuration not stated),-7.81
14,Cc1noc(C2(C)CCCN(C(=O)c3cccnc3)C2)n1 (configuration not stated),25.6
15,CCC(CC(=O)Nc1ccc2c(c1)CC(=O)N2)c1ccccc1 (configuration not stated),49.1
16,CCOC(=O)Cn1cnc2nc3n(c2c1=O)CCC3,81.2
17,O=C1NC(c2cnc(C3CCC3)s2)Nc2ncccc21 (configuration not stated),-44.2
18,Cn1ccc(C(=O)N2CCN(c3cc(C#N)ccn3)CC2)cc1=O,59.4
19,COCCn1cc2c(n1)C(CNCc1ccc(F)cc1)OCC2 (configuration not stated),13.5
